Most compounds without a hit are left out; they make up all but 2.1% or so of the library.
Ba/F3 V617F tox – lowers viability of Ba/F3 cells expressing EpoR and JAK2V617F | ATP luminescence | inhibition, % at 5.6 µM | 220,000 compounds, 1.1% hits;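 active = inhibition above the campaign mean plus 3 SD over all tested compounds, cut at about 24% in these data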;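 also: cytokine-independent growth of Ba/F3 cells driven by EpoR plus mutant JAK2; 0% = DMSO-treated cells and 100% = JAK inhibitor I control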
APP 5UTR inh – APP translation inhibition; SH-SY5Y APP 5'UTR-luciferase reporter, luminescence; inhibition, % at 2 µM; 190,000 compounds, 0.82% hits; AID 1285;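 active = inhibition above a set limit, derived from the sample mean plus 3 SD, cut at about 45% in these data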
IEC-6 cytotox – kills IEC-6 intestinal cells in KLF5 counter-screen; 290,000 compounds, 0.78% hits; inhibition, % at 5 µM; IEC-6 cytotoxicity, luminescence viability;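 also: 0% = plate median of test compound wells and 100% = cytotoxic reference compound wells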
KLF5 inh – suppresses KLF5 promoter-driven expression; 290,000 compounds, 0.23% hits; AID 1700; inhibition, % at 5 µM; DLD-1 KLF5 promoter-luciferase reporter, luminescence;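 active = inhibition above a per-plate limit of that plate's mean compound inhibition plus 3 SD, cut at about 60% in these data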;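 also: 0% = DMSO wells and 100% = LY294002 at 200 µM; higher means less KLF5 promoter-driven luciferase light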
BaF3 parental – reduces parental Ba/F3 cell viability, JAK2V617F counter-screen; CellTiter-Glo ATP luminescence; AID 1486; inhibition, % at 5.6 µM; 220,000 compounds, 1.1% hits;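 active = inhibition above a per-campaign cutoff, the mean inhibition of all tested compounds plus 3 SD, cut at about 27% in these data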;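 also: 0% = DMSO wells and 100% = JAK Inhibitor I control wells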
aSyn 5UTR inh – MLPCN primary screen, SNCA 5' untranslated region. alpha-synuclein 5'UTR reporter, inhibitor activity. inhibition, % (tested at 7.5 µM). 300,000 compounds, 0.82% hits. AID 1813; in the data active = inhibition above about 60%;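 also: H4 neuroglioblastoma cells stably carrying SNCA 5'UTR luciferase fusion; 0% = DMSO wells and 100% = positive control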
IEC-6 cytotox cf – confirmation of cytotoxic compounds in rat IEC-6 intestinal epithelial cells | shares compounds with IEC-6 cytotox | IEC-6 rat intestinal epithelial viability, luminescence | inhibition, % at 5 µM | 1,900 compounds, 63% hits | AID 1907;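 also: 0% = vehicle and 100% = reference cytotoxic drug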
Starred values were filed as active, the others as inactive; ? = inconclusive; / = no result shown. Rule as the data show it, unless noted: active = inhibition above about 22%; inactive = the rest.

SMILES | Ba/F3 V617F tox | APP 5UTR inh | IEC-6 cytotox | KLF5 inh | BaF3 parental | aSyn 5UTR inh | IEC-6 cytotox cf
Cc1cccc(Cc2cnc(NC(=O)c3ccc(C)o3)s2)c1 | 71.0* | -76.5 | 59.4* | -99.2 | 75.8* | 15.8 | 39.5*
COc1cccc(C(=O)N/N=C(/CCC(=O)O)c2ccccc2)c1 | -0.1 | -2.7 | 12.0 | -6.7 | 5.5 | -32.4 | /
O=[N+]([O-])c1c(Nc2ccccc2O)cc(Cl)c2nonc12 | / | / | 96.2* | 15.1 | / | 11.6 | 42.7*
CC1(C)C2CC=C(/C=N/NC(=S)Nc3cccnc3)C1C2 (configuration not stated) | -1.9 | -17.9 | -6.3 | -4.0 | 3.6 | 0.3 | /
O=C(NC1CCCCC1)c1ccc([N+](=O)[O-])o1 | / | / | 68.5* | -10.0 | / | -79.4 | 7.2
c1ccc(Nc2nc(N3CCOCC3)nc(N3CCOCC3)n2)cc1 | -1.6 | 24.5 | 8.0 | -20.5 | 2.8 | 26.4 | /
CCOc1ccc(S(=O)(=O)N2CCN=C2c2ccccc2)cc1 | / | / | 26.4* | 23.4 | / | -27.4 | 22.6*
COCCCNC(=S)NNC(=S)NCCCOC | 7.4 | / | 22.4* | -17.2 | -4.9 | 15.5 | 5.7
O=C(Nc1ccnn1C1CCN(Cc2cc(Cl)ccc2O)CC1)C1CC1 | / | / | -5.4 | -19.6 | / | 17.6 | /
CCc1cccc(NC(=S)Nc2cccc3ccccc23)c1 | / | / | 29.2* | -48.0 | / | -30.1 | 14.2
CC(=O)O[C@H](CC(=O)O)C[N+](C)(C)C | / | / | / | / | / | 7.0 | /
CC(C)CCC(C)NC(=O)CN1C(=O)NC(C)(c2ccc3ccccc3c2)C1=O (configuration not stated) | / | / | 3.4 | -4.0 | / | 18.6 | /
CCOc1cc(C(=O)NN=C2CCCC2)cc(OCC)c1OCC | / | / | 79.9* | 16.6 | / | -19.9 | -0.5
COc1cc2ccccc2cc1C(=O)N/N=C/c1ccc2c(c1)OCO2 | / | / | 37.1* | 35.1 | / | -163.5 | 25.5*
Cc1ccc(CN2CCCCC2C(=O)Nc2ccc(Oc3cccnc3)cc2)o1 (configuration not stated) | / | / | 38.4* | 26.9 | / | -58.3 | 36.7*
COc1ccccc1/C=C/c1nc2ccccc2c(=O)o1 | / | / | 6.3 | -127.4 | / | -106.9 | /
CCOC(=O)c1[nH]c(C)c(C(=O)Nc2ccc(C)cc2C)c1C | 59.0* | 70.2* | 51.0* | 37.8 | 52.3* | -27.8 | 48.2*
CC(C)CC(=O)NCCCCc1ccccc1 | 3.4 | -21.8 | 22.0* | -36.1 | 5.7 | 3.0 | 6.2
CCN1CCN(c2ncc3c(n2)CC(c2cc(OC)c(OC)c(OC)c2)CC3=O)CC1 (configuration not stated) | 80.7* | 5.3 | 65.1* | 52.5 | 81.7* | 35.2 | 57.4*
CCc1ccc(C(O)(CC(C)C)C(CN2CCOCC2)c2ccccc2)cc1 (configuration not stated) | / | / | -5.2 | 0.8 | / | ? | /
CCSc1nsc(NC(=O)Nc2ccccc2F)n1 | / | / | -3.0 | -154.7 | / | -183.3 | /
COc1cc2c(cc1OC)CN(C(=O)/C=C/c1ccccc1[N+](=O)[O-])CC2 | / | / | 24.2* | 15.2 | / | -52.4 | 15.9
Cc1ccccc1C=Nc1ccccc1C(N)=O | 2.1 | -6.1 | 23.4* | 23.1 | 18.1 | -15.4 | 7.9
CCC(C)c1ccccc1N1CC(C(=O)N(C)CC(=O)Nc2cccc(F)c2)CC1=O (configuration not stated) | / | / | / | / | / | 0.5 | /
CC(=O)Nc1ccc(NC(=O)c2cccc(-c3cc4ccccc4oc3=O)c2)cc1 | -1.0 | -15.7 | 0.9 | -90.7 | 5.4 | -30.4 | /
SMILES | Ba/F3 V617F tox | APP 5UTR inh | IEC-6 cytotox | KLF5 inh | BaF3 parental | aSyn 5UTR inh | IEC-6 cytotox cf
CCCCn1c(SCc2c(C)noc2C)nc2cc(S(N)(=O)=O)ccc21 | 68.2* | -10.8 | 30.3* | -24.8 | 62.3* | -40.3 | 7.3
COc1ccc(C(=O)NCc2nnc(SCC(=O)Nc3nc4ccccc4s3)o2)cc1 | 3.4 | 2.9 | 64.1* | -30.8 | 6.3 | -14.2 | -6.7
COc1ccccc1/C=C/C(=O)c1cc(Br)ccc1OC(=O)c1ccco1 | 2.6 | -43.9 | 7.5 | -11.7 | 5.9 | -14.6 | /
Cc1c(NC(=O)COC(=O)C2=COCCO2)cccc1[N+](=O)[O-] | / | / | / | / | / | 4.0 | /
OC(CNCCc1ccc(Cl)cc1)COc1cc(Cl)ccc1Cl (configuration not stated) | / | / | -1.7 | -25.5 | / | 11.1 | /
Cc1ccc(S(=O)(=O)N2CCOCC2)cc1C(=O)N1CCC(Cc2ccccc2)CC1 | / | / | -2.6 | -34.2 | / | 13.0 | /
Cn1c(=O)c([N+](=O)[O-])c(Cl)c2ccccc21 | 2.7 | 57.4* | 48.0* | 15.0 | 6.8 | -11.4 | 64.3*
COC(=O)c1c(C)oc2ccc(N(C(=O)c3ccncc3)S(=O)(=O)c3ccc(C)cc3)cc12 | 85.8* | 89.0* | 52.1* | 45.2 | 75.2* | 109.8* | 56.7*
COC(=O)c1cc(CNC(=O)c2ccc(N3CCCC3)c([N+](=O)[O-])c2)ccc1OC | / | / | -0.4 | -5.0 | / | 16.3 | /
COc1cc(NS(=O)(=O)c2ccc(OC)c(C)c2C)c(OC)cc1Cl | 57.2* | 64.8* | 35.3* | 53.0 | 50.6* | -25.9 | 52.5*
COC(=O)C1=C(NC(C)=O)CCS1 | 6.8 | 5.1 | 22.8* | -22.0 | 8.4 | 5.2 | 3.6
C=C(C)COc1ccc(-c2n[nH]c(C)c2Oc2ccccc2OC)c(O)c1 | 3.8 | 9.8 | 5.9 | -1.3 | 2.7 | -22.8 | /
COc1ccc(CCNC(=O)c2cc3c(=O)n4cccc(C)c4nc3n(Cc3ccco3)c2=N)cc1OC | / | / | 35.7* | -3.0 | / | 1.9 | 0.8
O=C(O)c1ccc(NC2=C/C(=N/S(=O)(=O)c3ccccc3)c3ccccc3C2=O)cc1 | -0.5 | 6.4 | 25.0* | 4.3 | 5.3 | / | -10.2
COc1ccc(/C=N/NC(=O)c2cccc(O)c2)cc1Cn1nc(C)c([N+](=O)[O-])c1C | -0.5 | 6.7 | 2.8 | -17.1 | 5.3 | 9.3 | /
C=CCN1C(=O)C(O)(CC(=O)c2ccco2)c2cc(Br)ccc21 (configuration not stated) | -0.4 | -10.3 | 87.1* | -3.1 | -0.6 | -15.1 | 23.0*
CC(=O)Nc1cc(C)nn1-c1nc(C)cc(C)n1 | -5.3 | 18.9 | 6.6 | -5.7 | -3.4 | 5.6 | /
CC(C)OCCCNC1=C(Cl)C(=O)c2ccccc2C1=O | -4.7 | / | 50.7* | -29.4 | 1.6 | -43.9 | -2.5
Cc1cc(C(=O)OCC(=O)NCc2ccco2)c(C)n1-c1ccc(F)cc1 | -0.6 | 75.2* | 45.3* | -4.3 | 4.0 | 80.4* | 57.2*
Cc1ccc(CNC(=O)c2cc3ccccc3oc2=O)cc1 | / | / | / | / | / | -32.2 | /
CC1CCN(Cc2nnc(-c3cccc(Br)c3)o2)CC1 | / | / | -5.5 | -53.5 | / | -40.5 | /
CC(=O)c1cccc(NC(=O)c2cccc3ccccc23)c1 | / | / | 7.2 | -23.5 | / | 2.2 | /
COc1ccc(/C=C2\SC(=S)N(CCCC(=O)Nc3ccc(C(=O)O)cc3)C2=O)cc1OC | / | / | -6.3 | -11.8 | / | 19.0 | /
O=C(N/N=C/c1c(Cl)cccc1Cl)c1n[nH]c2c1CCCC2 | -0.4 | -45.8 | -3.3 | -101.6 | 3.5 | -135.4 | /
